From ChEMBL document CHEMBL4513216, “Probing the Open Global Health Chemical Diversity Library for Multistage-Active Starting Points for Next-Generation Antimalarials” (ACS Infect Dis, 2020) come the findings set out here.

Out of some 69,000 compounds screened, about 8,600 (12%) showed an effect of 50% or more. Many of the other results were omitted from the sample, so strong results are more common in it than they were.

The test system of the experiment is Plasmodium berghei. As to the kind of experiment: Screen against P. berghei liver stage (PbLuc), transformed with Luciferase, at 10uM. To be noted: tested at 10 uM. Type of experiment: functional, HepG2.
On to `Cc1cnc(C)c(N2CC[C@H](N3CCOCC3)[C@H](CCCO)C2)n1`, for which the INHIBITION stood at -12.4%.
`CCn1cnc(NC(=O)N2CCCC(c3ccccc3)CC2)n1` (stereo unspecified): the INHIBITION was determined as 22.4%.
On to `Cc1cc(C(=O)NCc2cc(C)oc2C)no1`, for which the INHIBITION is given as -13%.
As for `CCOc1cc(/C=C/c2ncc(C(=O)O)s2)ccc1O`, the INHIBITION is given as -6.62%.
Next, `Cc1oc(-c2cccc(F)c2F)nc1CN(C)CCO`: 11.3%; `CCn1cc(CN2CCc3nc(N4CCOCC4)nc(O)c3CC2)cn1`: 29.6%.
Next, `COC(=O)c1cccc(S(=O)(=O)NCc2cccnc2N(C)C)c1`: 13.3%; `Cc1n[nH]c2ncc(CNC3CCCN(c4ncccn4)C3)cc12` (stereo unspecified): 73.5%.
With `O=S(=O)(c1cc2ccccc2o1)N1CCCC1`, the INHIBITION is recorded as 59.4%.
Then `c1cncc(CN2CCO[C@@H]3CN(Cc4ccoc4)CC[C@@H]3C2)c1`, with 50.9%; and `CNC(=O)N1CC[C@@H]2CN(Cc3ccccc3)S(=O)(=O)[C@@H]2CC1`, with 23.1%.
With `CN(C)CC(=O)N1CCCC2(CCN(c3ccccc3)C2=O)C1` (stereo unspecified), the INHIBITION was determined as -4.82%.
With `CCC(CC)N(C)S(=O)(=O)c1ccc(CCNC(C)=O)s1`, the INHIBITION turned out to be -79.8%.
Consider `CSC(C)C(=O)NCc1ccnc(N2CCN(C)CC2)c1` (stereo unspecified), for which the INHIBITION was -11.98%.
Next, `CCN(CC(=O)N(C)C)S(=O)(=O)c1cnc2c(c1)c(C)nn2C`: 51.1%; `CC(C)c1nccn1CCC(=O)NCC(C)(O)c1ccco1` (stereo unspecified): -33.4%; `COc1ccc(OC)c(C(=O)N2CCCCC2Cn2cccn2)c1` (stereo unspecified): 14.4%.
Then `CCCc1ccc(C(=O)N2CCc3c(nc(N(C)C)[nH]c3=O)C2)cc1`, with 23.3%.
Turning to `CC(=O)N(C)Cc1cccc(NC(=O)CCCc2nc(C(C)C)no2)c1`, the INHIBITION came out at -32.9%.
Turning to `Cc1ncsc1C(=O)N1CCCC(c2cc(C(F)F)n3ncnc3n2)C1` (stereo unspecified), the INHIBITION is on record as 5.11%.
Then `CN(c1cccnn1)C1CCN(C(=O)Cc2c[nH]c3ccccc23)CC1`, with 36.1%; and `CCCN(Cc1cnn(C)c1)S(=O)(=O)c1cccc(F)c1C#N`, with -43.6%.
Regarding `CNS(=O)(=O)c1ccc(CNC(=O)N(C)CC(C)C)cc1`, the INHIBITION worked out at 18.3%.
Then `O=C(O)c1cccc(CN2CCC(c3ccnc4ccnn34)CC2)c1`, with 28%.
As for `CC(C)c1noc(CCNC(=O)NCC2Cc3ccccc3O2)n1` (stereo unspecified), the INHIBITION is reported as -34.8%.
Consider `Cc1ccc(CNC(=O)Cc2c(C)nc3c(c2C)c(=O)[nH]n3C)cc1`, for which the INHIBITION is on record as 29.4%.
On to `CC(C(=O)NCCCN1CCN(c2ccccc2)CC1)n1cncn1` (stereo unspecified), for which the INHIBITION amounted to -16%.
`Cc1c[nH]c(C2COCCN2S(=O)(=O)c2cn[nH]c2)n1` (stereo unspecified): the INHIBITION is recorded as -8.12%.
`N#Cc1cccc(CN2Cc3nccn3CC(COCC3CC3)C2)c1` (stereo unspecified): the INHIBITION is -102%.
Next, `COCCN1CCN(Cc2ccc(Cl)cc2)[C@H]2CS(=O)(=O)C[C@H]21`: 52.1%.
Consider `Cc1ccc(CN2CCC3(CC2)CC(c2cccnc2)CO3)s1` (stereo unspecified), for which the INHIBITION amounted to 50.1%.
On to `CCC1c2ccsc2CCN1Cc1cc2c(cc1OC)OCCO2` (stereo unspecified), for which the INHIBITION is reported as 69.4%.
Regarding `Cc1cc(C)n(CC(C)Nc2nc(C)nc3c2CCNC3)n1` (stereo unspecified), the INHIBITION is -9.18%.
`CC(C)c1nccn1C1CCCN(C(=O)CCc2cscn2)C1` (stereo unspecified): the INHIBITION is given as 62.1%.
For the compound `CCOc1cc(C)nc(N2CCN(C(=O)c3ccncc3)CC2)n1`, the INHIBITION is 33.8%.
Next, `Cc1nc2cc(C(=O)N3C[C@@H](C(=O)O)[C@H](C4CC4)C3)ccc2[nH]1`: 29.8%; `O=C(O)[C@@H]1CCN(C(=O)c2cscn2)[C@@H]1c1ccc(F)cc1`: -35.5%; `c1ccc2c3c([nH]c2c1)C(c1nn[nH]n1)CCC3` (stereo unspecified): 26.4%.
Take `NCCC1CN(c2nc(-c3ccccc3)nc3c2CCNC3)CCO1` (stereo unspecified): the INHIBITION is recorded as 38.2%.
For `Cc1nc(-c2cccnc2)ncc1C(=O)N1CCCCC(N)C1` (stereo unspecified), the INHIBITION worked out at 55.6%.
Then `COCCN1CCC(CNC(=O)C2(c3ccccc3)CCOCC2)C1` (stereo unspecified), with 5.9%; and `CNC(=O)c1ccc(S(=O)(=O)NCc2cccnc2N(C)C)cc1`, with 29.7%.
For `Cc1cn2nc(N(C)C3CCCN(c4cccnn4)C3)sc2n1` (stereo unspecified), the INHIBITION was 11.5%.
Next, `Cc1ccsc1C(=O)NCc1ccnc(N2CCN(C)CC2)c1`: 4.45%; `Cc1cc(C)c(CNC(=O)NC(C)c2ccc3c(c2)CCC3)c(=O)[nH]1` (stereo unspecified): 48.2%.
For `CN(CC(=O)NC1CCOCC1)C1CCCN(c2cccnn2)C1` (stereo unspecified), the INHIBITION came to 26.5%.
As to `Cn1nc(CN2CCCCC2)c2c1CN(C(=O)c1cccc(C#N)c1)C2`, the INHIBITION is given as 46.3%.
Consider `Nc1nc(C2CCN(C(=O)c3cnccn3)CC2)cs1`, for which the INHIBITION was 38.2%.
Regarding `O=C(NC1CCCCC1)NC1CCCc2c1cnn2CCO` (stereo unspecified), the INHIBITION is -9.93%.
Then `Cc1nn(-c2ccc(C(=O)O)cc2)c2c1C(CC(C)C)SCC(=O)N2` (stereo unspecified), with 10.6%; and `CN1CCN(S(=O)(=O)NCC2COc3ccccc3C2)CC1` (stereo unspecified), with -22.1%; and `O=C(CCc1cccs1)N1CCc2[nH]nc(COc3ccccc3)c2C1`, with 36.7%.
For `CC1CCCN(C(=O)NCCCn2cncn2)C1` (stereo unspecified), the INHIBITION is given as 9.45%.
Consider `OCc1cc(C2CCCN2c2ncccn2)n[nH]1` (stereo unspecified), for which the INHIBITION is listed as 12.27%.
On to `Cc1ncc(-c2ccnc(NCCc3ccc(F)cc3)n2)c(=O)[nH]1`, for which the INHIBITION was 72.3%.
For `Cc1cnc(N)c(C(=O)C2CCN(C(=O)C3CCC3)CC2)c1`, the INHIBITION amounted to 13.5%.
Next, `Cc1cc(C2CCCN(C(=O)c3ccc(Cl)o3)C2)n[nH]1` (stereo unspecified): 42.9%; `CNC(=O)[C@H]1C[C@@H]2CN(S(=O)(=O)Cc3ccccc3)C[C@@H]2N1C`: -15.7%.
Next, `COCCN1CC2(CCCN(Cc3cc(=O)c(OC)co3)C2)CCC1=O` (stereo unspecified): 23.9%.
`Cc1nc(NC(=O)N(C)Cc2ccoc2)nn1C`: the INHIBITION was determined as -10.9%.
As for `COc1ccc(NC(=O)C(C)(C)C)cc1OCc1cccnc1`, the INHIBITION came out at 43.4%.
Take `Cc1noc(C)c1CN(Cc1cccs1)C1CCS(=O)(=O)C1` (stereo unspecified): the INHIBITION was 36.1%.
Then `CN(c1ccc(CNC(=O)c2c[nH]c(=O)c(Cl)c2)cc1)C1CCCCC1`, with 77.6%.
Turning to `Cc1cccc(Oc2ccccc2CNC(=O)C2CCNC(=O)C2)c1` (stereo unspecified), the INHIBITION is -33.7%.
Next, `O=C(c1ccc[nH]1)N1CCCC2(CCCN2Cc2cccnc2)C1` (stereo unspecified): 12.1%; `CCN(CCNS(=O)(=O)C1CCOCC1)C(=O)OC(C)(C)C`: -21.2%; `COc1cccc(-n2cc(CN(C)Cc3ccnc(C(C)C)n3)cn2)c1`: 15.005%.
Next, `Cc1nc(CN2CCC(N(C)Cc3noc(C(C)C)n3)C2)oc1C` (stereo unspecified): 11.4%.
Then `CCNc1nc(-c2cccnc2)c(-c2ccnc(N3CCOCC3)n2)s1`, with 39.7%.
Consider `Cc1ccc(S(=O)(=O)N2CC[C@@H]3C[C@H](NC(=O)c4n[nH]cc4Cl)[C@@H]32)cc1`, for which the INHIBITION amounted to 6.521%.
Next, `CCN(CC)CCNC(=O)CCc1c(C)nn(-c2ccc(Cl)cc2)c1C`: 63.9%.
